Screening results as filed in PubChem.
HCV inh = qHTS Assay for Inhibitors of Hepatitis C Virus (HCV); Huh7.5.1 HCVcc-Cre infection, luciferase reporter, 44 h; Potency, µM (highest dose often 41.8 µM), without a hit: top-dose activity change, negative = inhibition, actives largely listed as inhibitors; hit rate 3.4% among 340,000; AID 651820, 2012; active = well fitted inhibition curve with a large enough effect; inconclusive = small, poorly fitted or top-dose-only effect, or another doubt; inactive = no such curve, though single readings can be large or run the other way; note: potency is the fitted concentration of half-maximal effect
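Luciferase read-out (15 sec integration) after a 15 min room-temperature substrate step quantifies HCVcc-Cre infection. Cells, 1,000 per well, had compound added 4 h post-plating, then virus at ~0.5 moi, and were cultured 44 h.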
LASV entry inh = qHTS for Inhibitors of binding or entry into cells for Lassa Virus; hit rate 1.2% among 300,000; Lassa virus pseudotype entry inhibition, cell reporter; AID 540256, 2011; Potency, µM (top dose mostly 37.9 µM), without a hit: at the top dose activity change, negative = inhibition, hits mostly inhibitors; calls by dose curve; tested in HEK293 cells; note: potency is the fitted concentration of half-maximal effect; nearly all actives have a fitted effect of over 50% in size
Marburg entry inh = qHTS for inhibitors of binding or entry into cells for Marburg Virus; Marburg virus pseudotyped entry inhibition, cell reporter; hit rate 1.8% among 300,000; Potency, µM (titrated, usually from 37.8 µM), for inactives: at the top dose activity change, negative = inhibition, most hits filed as inhibitors; calls by dose curve; tested in HEK293 cells; note: potency is the fitted concentration of half-maximal effect
Vaccinia Venus = qHTS for Stage-Specific Inhibitors of Vaccinia Orthopoxvirus: Venus Reporter Primary qHTS | Vaccinia virus Venus reporter expression, fluorescence | hit rate 0.46% among 330,000 | AID 720580, 2013 | Potency, µM (top dose mostly 36.5 µM), without a hit: top-dose activity change, negative = inhibition, usual class: inhibitors; calls by dose curve; tested in A549 cells; note: potency is the fitted concentration of half-maximal effect; nearly all actives have a fitted effect of over 30% in size
HCMV antiviral = qHTS Assay for inhibitors of the human cytomegalovirus (HCMV); AID 1259415, 2018; activity change, negative = inhibition, % at 57.5 µM; hit rate 4.5% among 410,000; HFF cells, HCMV-luciferase reporter, 72 h; active compounds read low; in the data active = activity change below about -60%; inconclusive = no clear call, values can overlap the other calls; inactive = above about -39%
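Two compound doses tested in HFFs infected with HCMV-luciferase, MOI 1 PFU/cell, 72 h at 37C. Lysate luminescence read with OneGlo; data normalized against buffer-only and 10uM Salinomycin inhibitor controls.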
VACV mCherry inh = qHTS for Stage-Specific Inhibitors of Vaccinia Orthopoxvirus: mCherry Reporter Primary qHTS; Vaccinia virus mCherry reporter infection, fluorescence; Potency, µM (titrated, usually from 36.5 µM), inactives show top-dose activity change, negative = inhibition, actives largely listed as inhibitors; hit rate 0.63% among 310,000; AID 720579, 2013; calls by dose curve; tested in A549 cells; note: potency is the fitted concentration of half-maximal effect; nearly all actives have a fitted effect of over 35% in size
Numbers without * were called inactive; i = inactive; u = inconclusive; x = not tested or not shown; [ ] = dose if it differs, or a comment. Rows were chosen to be rich in hits. Some 7.8% of all compounds tested hit in one or more screens of this group. % is set by controls: 0 for no effect and ±100 for the full control effect.

SMILES	HCV inh	LASV entry inh	Marburg entry inh	Vaccinia Venus	HCMV antiviral	VACV mCherry inh
COc1cc(NC(=O)c2ccco2)c(C(=O)O)cc1OC	4%	-5%	0%	x	-1	x
CCc1ccc(/C=C2\SC(=S)N(CCC(=O)NCCCN3CCOCC3)C2=O)cc1	-24%	4%[46.1 µM]	u	-12%	-74*	-29%
CCCCCCN(C(=O)CCCCCN1C(=O)NC(c2ccc(-c3ccccc3)cc2)C(C(=O)OCc2ccccc2)=C1C)C(C)C(=O)NCCCC (centres undefined)	-6%[8.37 µM]	u	u	x	42	x
O=C(CSc1n[nH]c(-c2ccccc2)n1)N1CCN(c2ccccc2F)CC1	x	7%[46.1 µM]	x	-10%	-5	-10%
CC(C)(C)c1ccc(-n2ncc3c2CCCC3NC(=O)C2(C(N)=O)CC2)cc1 (centres undefined)	u	x	x	x	-96*	x
CCOc1ccc2c(c1)C(=O)C(=O)N2CC1COc2ccccc2O1 (centres undefined)	-30%	x	x	x	-65*	x
COc1cccc(N2CCN(c3c4c(nc5nncn35)CCC4)CC2)c1	x	-21%[46.1 µM]	u	u	-95*	u
O=C(c1cccn1-c1nnc(N2CCCC2)s1)N1CCN(c2ccc(F)cc2)CC1	x	14%[46.1 µM]	x	0%	0	-12%
COc1ccc(Cn2ccc3nc(C)c(C(=O)N4CCN(c5cc(C)ccc5C)CC4)cc3c2=O)cc1	x	-20%[46.1 µM]	x	-27%	-18	u
O=C(N/N=C/c1ccc2c(c1)OCO2)c1ccc(COc2cccc3cccnc23)cc1	13µM*	x	x	-24%	7	-7%
Cc1nc(N2CCN(C(=O)c3ccco3)CC2)c2c3c(sc2n1)CCC3	u	u	10µM*	u	-65*	x
C[C@]12c3[nH]c4cc(-c5ccco5)ccc4c3CCN1C(=O)[C@@H](CC(=O)NCC13CC4CC(CC(C4)C1)C3)C[C@@H]2C(=O)N1CCCCC1	6%	x	x	u	-35	11µM*
Cc1ccccc1/C=C(\C#N)c1nc(-c2ccc(Cl)cc2)cs1	x	-1%[46.1 µM]	-13%[46.1 µM]	-3%	-15	2%
Cc1ccc(Cl)cc1N1CCN(C(=O)c2ccc3c(c2)N(Cc2ccccc2)CCS3)CC1	x	-1%[46.1 µM]	0%[46.1 µM]	-13%	u	-15%
CCN(CC)c1ccc(C2NC(=O)c3ccccc3N2)cc1 (centres undefined)	-19%	6.3µM*	u	u	-25	-19%
Cc1cccc(CN2C(=O)N(c3ccc(C(C)C)cc3)S(=O)(=O)c3ccccc32)c1	x	u	x	-4%	-69*	-8%
C[C@H](CO)N1C[C@H](C)[C@@H](CN(C)C(=O)Nc2ccc(C(F)(F)F)cc2)Oc2ccc(NS(=O)(=O)c3ccc(F)cc3)cc2C1=O	-22%	x	x	-16%	-33	-2%
CC(=O)C(C(=O)Nc1c(C)cccc1C)N(Cc1ccco1)C(=O)C(=O)c1ccccc1 (centres undefined)	x	x	x	x	-12	x
O=C(NC1CCCCC1)O[C@H]1CC[C@@]23CCCN2C(=O)CCC[C@H]3[C@H]1Cc1ccccc1	x	x	x	x	-23	x
Cc1ccc(NC(=O)c2ccccc2)cc1-n1cnnn1	10%	-1%[46.1 µM]	0%[46.1 µM]	-11%	-73*	i
CCc1c(C)sc(NC(=O)c2cc(-c3cccc(Cl)c3)on2)c1C#N	x	-2%[46.1 µM]	-3%[46.1 µM]	-6%[7.34 µM]	-19	-14%[7.34 µM]
CNC(=S)N/N=C(\C)c1ccccc1	16%	u	8%	-15%	-97*	i
O=C(CN1C(=O)CC(c2ccco2)Sc2ccccc21)Nc1ccc2c(c1)OCCO2 (centres undefined)	11µM*	2%	1%	-8%	-36	i
